Results filed as inconclusive are left out. Active and inactive are the calls of the source. Unless noted, calls follow the shape of the dose curve; as a rule, active = well fitted curve in the direction sought with a large enough effect; inconclusive = small, poorly fitted or top-dose-only effect, or another doubt; inactive = no such curve, though single readings can be large; an effect the other way counts as inactive or inconclusive.

Test [1] is described as follows: Cell Viability - BJ (AID 421; calls by dose curve;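 also: potency is read from the fitted curve at half-maximal effect; cells exposed to compound for 40 hours at 37 °C before readout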). The settings on record: BJ fibroblast viability, qHTS. Put shortly: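 Quantitative HTS: ATP depletion in BJ cells after 40 hr compound exposure in complete culture medium, detected with CellTiter-Glo; AC50 from standard Hill fits.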
A general note: Quantitative high-throughput screening tests each substance at several concentrations.

The nature of test [2]: Cell Viability - Hek293 (AID 427;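 active = compounds whose dose-response curve shows a full or clear partial loss of cell viability, called from curve shape rather than a numeric limit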;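 also: potency is read from the fitted curve at half-maximal effect; cells exposed to compound for 40 hours at 37 °C before reading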). The settings on record: qHTS. Put shortly: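 AC50 values derive from Hill-modelled concentration-response of ATP-based luminescence, normalized between DMSO-only and 100 uM tamoxifen controls. Cells were exposed in complete culture medium for 40 hr at 37 °C before detection.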
Test [3] can be described thus: Cell Viability - HUV-EC-C (AID 542). Also: % is scaled to controls: 0 for no effect and ±100 for the full control effect; nearly all actives have a fitted effect of over 35% in size. Put shortly: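 Cells were seeded at 1000 per well and incubated 5 hr at 37 °C before compound addition. After 40 hr at 37 °C, CellTiter-Glo reagent was added for 20 min and luminescence read. AC50 values came from Hill-equation modelling.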
A short description of test [4]: Cellular Toxicity (caspase-3) HUV-EC-C (AID 656). The essentials:
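Concentration-dependent caspase 3/7 induction was assessed in HUV-EC-C cells exposed for 16 hours. Data scaled between DMSO and tamoxifen (100 uM) controls.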

A short description of test [5]: Cellular Toxicity (caspase-3) MRC-5 (AID 659).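 Also: 0% = DMSO basal and 100% = 10 µM staurosporine.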 The essentials: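 Apoptosis readout in MRC-5 cells: luciferase light generated after caspase 3/7 cleaves a peptide-aminoluciferin substrate, measured post 16 hr compound incubation at 37 °C.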
Test [6] can be described thus: Cellular Toxicity (caspase-3) Mesangial (AID 660).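 Also: combined caspase 3 and 7 activity read by Caspase-Glo luminescence; cells exposed to compound for 16 h before the caspase read.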 Put shortly:
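Seed cells derived from normal human renal glomeruli, incubate 5 h, add compounds across concentrations and incubate 16 h at 37 °C. Caspase 3/7 activation is then quantified by luciferase light, with AC50 derived by Hill modeling.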

A short description of test [7]: Cellular Toxicity (caspase-3) SK-N-SH (AID 661).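 Also: 0% = DMSO basal and 100% = 10 µM staurosporine.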 The essentials: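 Cells were seeded and incubated 5 hr at 37 °C, dosed with compound over a concentration range for 16 hr, then given Caspase-Glo 3/7 reagent for 1 hr at room temperature before luminescence reading.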
Test [8] is described as follows: Cellular Toxicity (caspase-3) Hek293 (AID 664).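 Also: cells exposed to compound for 16 h at 37 °C before readout.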 The settings on record: HEK293 caspase-3 activation, DMSO = 0%, 100 µM tamoxifen = 100%; at 92.2 µM (top of the series). Put shortly:
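qHTS, HEK293 (human embryonic kidney), 16 h cpd exposure in complete medium. Caspase-3/7 activation = luminescence increase; normalized to DMSO/100 uM tamoxifen; Hill-fit AC50.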

Test [9] can be described thus: Cellular Toxicity (caspase-3) NIH 3T3 (AID 666).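 Also: caspase signal read after 16 h compound exposure; 0% = DMSO basal and 100% = 100 µM tamoxifen stimulation.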 The essentials: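 Cells were plated at 1000 per well and incubated 5 hr at 37°C, then compound was added for 16 hr. Caspase-Glo 3/7 reagent followed for 20 min at room temperature before luminescence was read.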
Test [10] in a line: MultiTox-Fluor Cytotoxicity Assay - LYMP1-001 - Dead Cells (AID 946).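 Also: 0% = DMSO and 100% = tetraoctylammonium bromide.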 Put shortly:
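In this qHTS, 15 uM tetraoctylammonium bromide defined 100% and DMSO defined basal activity. Lymphoblastoid cells (LYMP1-001, 2500 per well) received compound for 16 hr at 37 C before a fluorogenic dead-cell substrate readout at 485/520 nm.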

A short description of test [11]: Cell Viability - LYMP1-002 - Assay at 16 hr (AID 948).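 Also: 0% = DMSO alone and full effect = 92 µM tetraoctylammonium bromide.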 Put shortly:
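In this qHTS, lymphoblastoid LYMP1-002 cells (human) receive compounds for 16 hr at 37 C. Viability is taken from CellTiter-Glo ATP luminescence, and AC50 derives from standard Hill fits.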

Test [12] is described as follows: Cell Viability - LYMP2-013 (AID 970).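 Also: cells exposed to compound for 24 h at 37 °C; 0% = DMSO only and full inhibition = tetraoctylammonium bromide control; nearly all actives have a fitted effect of over 55% in size.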 Put shortly:
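Cytotoxicity is scored as a concentration-dependent drop in intracellular ATP in human lymphoblastoid cells after 24 hr compound exposure at 37 C. ATP is quantified by luciferase luminescence, and AC50 values come from Hill-equation modeling.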

The nature of test [13]: Cell Viability - LYMP2-019 (AID 973).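 Also: cells exposed to compound for 24 h at 37 °C; 0% = DMSO alone and full effect = 92 µM tetraoctylammonium bromide; nearly all actives have a fitted effect of over 55% in size.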 The essentials: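 Cytotoxicity is scored as a concentration-dependent drop in cellular ATP after cells (2500/well) receive compound for 24 hr at 37 C. Tetraoctylammonium bromide serves as positive control.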
Test [14] can be described thus: Cell Viability - LYMP2-026 (AID 989).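 Also: cells exposed to compound for 24 h at 37 °C; % is scaled to controls: 0 for no effect and ±100 for the full control effect; nearly all actives have a fitted effect of over 50% in size.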 Put shortly: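 Cells are seeded at 2500 per well and held 5 hr at 37 C. Compounds are added in concentration series for 24 hr, then CellTiter-Glo reagent is applied and luminescence read.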
The nature of test [15]: qHTS assay for small molecule agonists of retinoid X receptor alpha signaling (AID 588544; calls by dose curve;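 as to activation: 0% = DMSO basal wells and 100% = reference agonist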). The settings on record: HEK293T RXRa-UAS-bla, beta-lactamase reporter, 18 h; 530 nm emission.
For test [16], the target named is Retinoic acid receptor RXR-alpha (Homo sapiens) (UniProt P19793). The description is as above.
Retinoic acid receptor RXR-alpha (Homo sapiens), sequence (P19793 whole entry, looked up): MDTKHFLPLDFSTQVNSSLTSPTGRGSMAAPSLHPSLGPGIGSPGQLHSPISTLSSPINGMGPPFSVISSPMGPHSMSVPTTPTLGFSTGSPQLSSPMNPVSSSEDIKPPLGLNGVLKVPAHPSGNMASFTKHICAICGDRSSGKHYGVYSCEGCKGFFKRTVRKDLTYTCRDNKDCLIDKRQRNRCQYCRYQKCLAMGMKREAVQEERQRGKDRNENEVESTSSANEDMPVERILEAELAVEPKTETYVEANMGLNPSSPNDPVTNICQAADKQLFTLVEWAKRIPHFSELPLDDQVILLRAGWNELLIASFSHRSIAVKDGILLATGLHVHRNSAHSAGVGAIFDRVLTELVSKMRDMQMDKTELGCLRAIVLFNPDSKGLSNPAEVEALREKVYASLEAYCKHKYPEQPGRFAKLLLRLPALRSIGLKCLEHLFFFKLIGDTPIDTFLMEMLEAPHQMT
The nature of test [17]: qHTS assay for small molecule antagonists of retinoid X receptor alpha signaling (AID 588546).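 Also: cells stimulated with 9-cis-retinoic acid as agonist; % is scaled to controls: 0 for no effect and ±100 for the full control effect.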 The settings on record: HEK293T RXRa-UAS-bla, beta-lactamase ratio, antagonist mode; measured here: W530 green channel, cytotoxicity proxy. Put shortly:
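Beta-lactamase reporter inhibition, read as CCF4 fluorescence ratio (ex 405, em 460/530 nm) after 2 h at RT. HEK293T UAS-bla cells, 2500/well, were stimulated with 9-cis-RA at 500 or 100 nM final alongside test compound for 18 h at 37 C.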

In test [18] the target is Peroxisome proliferator-activated receptor alpha (Homo sapiens) (UniProt Q07869). The experiment in a line: qHTS assay for small molecule agonists of the peroxisome proliferator-activated receptor alpha (PPARalpha) signaling pathway (AID 651778). Also: % of control where 0% means no effect. Particulars: PathHunter PPARalpha complementation, chemiluminescence, 6 h; stronger effect = higher value. The essentials:
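Cells plated at 2,000/well and held overnight at 37 C, 5% CO2, then compound added by pin tool for 6 hr; after PathHunter detection reagent and 60 min at room temperature, chemiluminescence from enzyme complementation was read.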

Test [19] is described as follows: qHTS assay for small molecule agonists of the antioxidant response element (ARE) signaling pathway measured by Nrf2-dependant transcriptional activity - cell viability counter screen (AID 720653; active = well fitted curve in the direction sought with a large enough effect in the repeat runs; an effect the other way counts as inactive or inconclusive; also: % is scaled to controls: 0 for no effect and ±100 for the full control effect). Particulars: ARE-bla HepG2 viability, CellTiter-Glo ATP luminescence, 16 h; stronger effect = lower value. Put shortly: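 ARE-bla HepG2 cells (2,000/well) rested 5 hrs at 37C/5% CO2, then exposed to compounds in DMSO for 16 hrs. Viability was read in the same wells as intracellular ATP by luminescence, 30 min at room temperature after reagent addition.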

Test [20] is described as follows: qHTS assay for cell viability of the p53RE-bla HCT-116 cell line (AID 743292). Also: % is scaled to controls: 0 for no effect and ±100 for the full control effect; nearly all actives have a fitted effect of over 55% in size. The essentials:
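In this qHTS counter-screen, metabolically competent p53RE-bla HCT-116 cells were counted via their ATP content. Compounds were applied for 16 h at 37 C and luciferase-coupled luminescence was measured.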

Peroxisome proliferator-activated receptor alpha (Homo sapiens), sequence (Q07869 whole entry, looked up): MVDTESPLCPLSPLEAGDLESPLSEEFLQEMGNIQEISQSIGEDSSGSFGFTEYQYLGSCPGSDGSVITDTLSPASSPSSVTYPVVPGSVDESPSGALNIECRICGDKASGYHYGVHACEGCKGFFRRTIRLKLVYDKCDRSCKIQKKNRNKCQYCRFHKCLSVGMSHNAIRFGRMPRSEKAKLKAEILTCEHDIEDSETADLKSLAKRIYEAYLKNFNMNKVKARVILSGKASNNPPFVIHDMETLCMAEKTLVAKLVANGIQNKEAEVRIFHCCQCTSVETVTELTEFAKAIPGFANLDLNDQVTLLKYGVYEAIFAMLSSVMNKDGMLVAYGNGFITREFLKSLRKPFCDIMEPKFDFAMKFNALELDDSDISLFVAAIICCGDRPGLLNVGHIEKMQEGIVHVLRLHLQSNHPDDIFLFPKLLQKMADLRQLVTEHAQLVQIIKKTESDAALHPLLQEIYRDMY

On to `Nc1cc(Cl)cc(Cl)c1`, for which the Potency in [1] and in test [2] was > 92 µM (inactive) each time. For the same compound, the Potency entry in test [3], in test [7], in test [9], in test [12], in test [13] and in [14] was “inactive” in each case. Moreover, the Potency result in test [20] is “inactive”. Also, the outcome in [4], in [5], in test [6], in [10], in [11] and in test [16] was inactive. Further, in [8], the caspase-3 activation is 1.09% (inactive). In addition, the max response was -17% in test [15], -5.15% in test [17], 0.393% (inactive) in [18] and -13% (inactive) in test [19].

In the case of `Oc1ccc(Cl)c(Cl)c1Cl`, the Potency in test [1] and in test [2] was > 92 µM (inactive) in each case. Besides, the Potency result in [3], in test [7], in [9], in test [12], in test [13] and in test [14] was “inactive” throughout. Besides, the Potency result in [20] was “inactive”. Also, the outcome in test [4], in test [5], in test [6], in test [10], in [11] and in test [16] was inactive. In [8], the caspase-3 activation was 1.72% (inactive). Besides, the max response was -5.29% in [15], 0.378% (inactive) in test [18] and 13.8% (inactive) in test [19].

On to `[O-][Cl+2]([O-])O`, for which the Potency in test [1] and in [2] was > 92 µM (inactive) in each case. The Potency entry in [3], in [7], in test [9], in test [12], in test [13] and in test [14] was “inactive” throughout. In addition, the Potency entry in test [20] is “inactive”. Moreover, the outcome in test [4], in test [5], in test [6], in test [10], in test [11] and in test [16] was inactive. Further, the caspase-3 activation in test [8] was -0.13% (inactive). Besides, the max response was 6.62% in test [15], -3.35% in test [17], -2.92% (inactive) in test [18] and 27.9% (inactive) in test [19].

Take `C=CC(=O)OC`: the Potency in test [1] and in [2] was > 92 µM (inactive) each time. The Potency entry in test [3], in test [7], in test [9], in test [12], in test [13] and in test [14] was “inactive” in each case. Besides, the Potency entry in test [20] is “inactive”. The compound was called inactive in test [4], in test [5], in [6], in test [10], in test [11] and in [16]. In test [8], the caspase-3 activation was 2% (inactive). The max response in test [15] is -10.9%; in test [17], -10.6%; in test [18], -1.74% (inactive); in test [19] it was 8.65% (inactive).

Take `CC(C)OS(C)(=O)=O`: the Potency in test [1] and in test [2] was > 92 µM (inactive) in each case. Also, the Potency entry in test [3], in test [7], in test [9], in [12], in test [13] and in test [14] was “inactive” throughout. Also, the Potency entry in test [20] is “inactive”. The outcome in [4], in test [5], in [6], in test [10], in test [11] and in test [16] was inactive. The caspase-3 activation in test [8] is -0.589% (inactive). For the same compound, the max response was -2.85% in test [15], 5.36% in [17], -9.26% (inactive) in test [18] and -6.13% (inactive) in test [19].

Regarding `CCOC(=O)CBr`, the Potency in test [1] and in test [2] was > 92 µM (inactive) in each case. The Potency result in test [3], in [7], in test [9], in test [12], in test [13] and in test [14] was “inactive” in each case. Further, in test [20], the Potency entry is “inactive”. Moreover, the compound was called inactive in test [4], in test [5], in [6], in [10], in test [11] and in test [16]. Besides, the caspase-3 activation in test [8] was 1.06% (inactive). Moreover, the max response was 8.56% in test [15], -3.97% in [17], -2.92% (inactive) in test [18] and 1.03% (inactive) in test [19].

As to `Oc1cc(Cl)cc(Cl)c1`, the Potency in [1] and in test [2] was > 92 µM (inactive) in each case. Besides, the Potency entry in test [3], in test [7], in [9], in [12], in test [13] and in test [14] was “inactive” throughout. In addition, the Potency result in test [20] was “inactive”. Besides, the compound was called inactive in test [4], in test [5], in test [6], in test [10], in test [11] and in test [16]. Also, the caspase-3 activation in test [8] was -1.48% (inactive). In addition, the max response in [15] is -13.2%; in test [17], -2.61%; in test [18], 5.88% (inactive); in [19], -11.3% (inactive).

For the compound `N#CC(O)c1ccccc1` (stereo not drawn), the Potency in test [1] and in test [2] was > 92 µM (inactive) each time. Further, the Potency result in [3], in test [7], in test [9], in test [12], in test [13] and in [14] was “inactive” throughout. Further, in test [20], the Potency entry was “inactive”. For the same compound, the compound was classed as inactive in test [4], in [5], in test [6], in test [10], in [11] and in test [16]. The caspase-3 activation in test [8] was 0.0339% (inactive). Further, the max response is -0.409% in test [15], -9.69% in [17], 12.9% (inactive) in test [18] and 12.9% (inactive) in [19].

Take `Cc1cc(C)cc(OP(=O)(Oc2cc(C)cc(C)c2)Oc2cc(C)cc(C)c2)c1`: the Potency in [1] and in [2] was > 92 µM (inactive) each time. In addition, the Potency result in [3], in test [7], in test [9], in test [12], in [13] and in test [14] was “inactive” in each case. The Potency result in test [20] was “inactive”. Moreover, the compound was classed as inactive in test [4], in test [5], in test [6], in test [11] and in test [16]. Further, the caspase-3 activation in test [8] is 1.43% (inactive). The max response in test [15] was -11.1%; in [17], 17.8%; in test [18], -0.353% (inactive); in test [19] it was -9.8% (inactive).

Regarding `C=CCOCC1CO1` (stereo not drawn), the Potency in test [1] and in test [2] was > 92 µM (inactive) throughout. For the same compound, the Potency entry in test [3], in test [7], in test [9], in test [12], in test [13] and in test [14] was “inactive” in each case. Also, the Potency result in test [20] is “inactive”. In addition, the compound was classed as inactive in test [4], in test [5], in test [6], in [10], in test [11] and in test [16]. Besides, the caspase-3 activation in test [8] was 2.83% (inactive). Further, the max response in test [15] is 1.34%; in [17], 2.33%; in test [18], 11.4% (inactive); in test [19], 2.37% (inactive).

(Values after PubChem BioAssay (NCATS).)
